Sm TGR inh: qHTS Assay for the Inhibitors of Schistosoma Mansoni Peroxiredoxins; Schistosoma mansoni thioredoxin glutathione reductase (TGR), Q962Y6; purified TGR, DTNB reduction, TNB absorbance 405 nm; Potency, µM (doses to about 114 µM), inactives show at the highest dose activity change, negative = inhibition, most hits filed as inhibitors; 360,000 tested, 3% active; AID 485364, 2010; also: potency is read from the fitted curve at half-maximal effect; % is scaled to controls: 0 for no effect and ±100 for the full control effect; nearly all actives have a fitted effect of over 60% in size
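First, TGR (20 nM dispensed) and NADPH were mixed with compound. Second, a 15 min room-temperature incubation followed. Third, further NADPH and then DTNB were added to start the reaction. Finally, TNB absorbance was monitored kinetically.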
Shiga toxin inh: A qHTS for Small Molecule Inhibitors of Shiga Toxin | Vero cells, Shiga toxin protein synthesis inhibition reporter | inhibition, % at 38.7 µM | 290,000 tested, 9.2% active; in the data active = inhibition mostly above about 28%, no sharp cut-off; inactive = mostly below about 43%; also: 0% is about no effect
Tb PYK inh: qHTS of Trypanosoma Brucei Inhibitors; 410,000 tested, 0.12% active; pyruvate kinase (Trypanosoma brucei), Q57TT1; TbPYK enzyme, Kinase-Glo Plus ATP luminescence, 45 min; Potency, µM (top dose mostly 76.8 µM), without a hit: at the top dose activity, negative = inhibition, actives largely listed as inhibitors; also: potency is read from the fitted curve at half-maximal effect; % is scaled to controls: 0 for no effect and ±100 for the full control effect; nearly all actives have a fitted effect of over 50% in size
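Quantitative HTS: titrated library compounds versus trypanosomal pyruvate kinase in TEA buffer (pH 7.2) containing KCl, MgCl2, BSA and Tween-20. Reactions were initiated with ADP, 130 uM final. Kinase-Glo Plus luminescence was read after 45 min at RT.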
FBPA Giardia inh: qHTS Assay for Inhibitors of Fructose-1,6-bisphosphate Aldolase from Giardia Lamblia; A8B2U2; purified Giardia FBPA; Potency, µM (doses to about 59.6 µM), for inactives: at the highest dose activity, negative = inhibition, actives largely listed as inhibitors; 290,000 tested, 0.71% active; AID 2451, 2010; also: potency is read from the fitted curve at half-maximal effect; % is scaled to controls: 0 for no effect and ±100 for the full control effect; nearly all actives have a fitted effect of over 55% in size
Target sequence (A8B2U2 whole entry, looked up): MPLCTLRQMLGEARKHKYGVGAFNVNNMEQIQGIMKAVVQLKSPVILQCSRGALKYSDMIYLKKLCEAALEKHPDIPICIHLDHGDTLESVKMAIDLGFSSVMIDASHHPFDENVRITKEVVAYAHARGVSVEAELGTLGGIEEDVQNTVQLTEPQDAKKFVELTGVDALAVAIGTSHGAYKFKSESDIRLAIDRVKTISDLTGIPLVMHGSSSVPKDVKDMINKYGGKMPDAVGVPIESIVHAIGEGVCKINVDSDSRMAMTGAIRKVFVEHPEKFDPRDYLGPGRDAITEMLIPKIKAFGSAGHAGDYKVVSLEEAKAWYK
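40 nM FBPA preincubated 10 min at RT with compound (up to 57.5 uM final), then substrate plus GAPDH/TPI/NAD/arsenate coupling and diaphorase/resazurin added. Fluorescence read after 20 min at RT, 525/598 nm.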
CHX counter: Cycloheximide Counterscreen for Small Molecule Inhibitors of Shiga Toxin | cell reporter, cycloheximide protein synthesis inhibition counterscreen | max response, % | 300,000 tested, 12% active | AID 2314, 2010; in the data active = max response mostly above about 13%, no sharp cut-off; inactive = mostly below about 14%; also: read at 38.3 µM for the half of the compounds with a filed dose; 0% is about no effect
LmPK inh: qHTS Assay for Inhibitors of Leishmania Mexicana Pyruvate Kinase (LmPK) | AID 1721, 2009 | 290,000 tested, 0.37% active | purified LmPK, Kinase-Glo ATP luminescence, 1 h | Q27686 | Potency, µM (titrated, usually from 57.5 µM), for inactives: top-dose activity change, negative = inhibition, most hits filed as inhibitors; also: potency is read from the fitted curve at half-maximal effect; % is scaled to controls: 0 for no effect and ±100 for the full control effect
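Purified LmPK (0.1 nM) with 0.5 mM PEP and 0.1 mM ADP in imidazole buffer pH 7.2 with MgCl2/KCl, 1 h at room temperature. ATP formed was read by luciferase luminescence and normalized to no-enzyme and uninhibited controls.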
* marks the source's active call; other numbers are inactive results; u = inconclusive; x = no result shown; + = active, no number; [ ] = remark or other dose. Only a selection was taken, and hits are over-represented in it overall. Unless noted, calls follow the shape of the dose curve; as a rule, active = well fitted curve in the direction sought with a large enough effect; inconclusive = small, poorly fitted or top-dose-only effect, or another doubt; inactive = no such curve, though single readings can be large; an effect the other way counts as inactive or inconclusive.

SMILES	Sm TGR inh	Shiga toxin inh	Tb PYK inh	FBPA Giardia inh	CHX counter	LmPK inh
O=C(O)c1ccc(-c2nn3c(=O)cc(N4CCNCC4)nc3s2)cc1	x	x	-3%	x	x	x
O=C(/C=C/c1ccccc1Cl)NNC(=O)c1ccncc1	-1%	x	-5%	x	x	x
O=C(N/N=C/c1cccnc1)C(O)(c1ccccc1)c1ccccc1	-7%	-14	-1%	1%	-3	2%
Cc1ccc(C)c(CSc2c(C(C)C)cnc3c2c(=O)n(C)c(=O)n3C)c1	-7%	x	u	x	x	x
C/C(=N\Nc1ncc(Cl)cc1Cl)c1ccc(N2CCOCC2)cc1	1%	85*	1%	-24%	38*	6%
CCOc1cc(/C=N/N=C(N)N)ccc1OCc1ccc(Cl)cc1	-2%	-23	-4%	2%	-12	-5%
CCOC(=O)c1sc(Nc2nc3c(OC)cccc3s2)nc1C	3%	81*	x	-2%	50*	-1%
O=C(O)c1ccc2c(=O)n(-c3ccccc3F)c(=S)[nH]c2c1	-13%	1	-13%	2%	-4	1%
CCOC(=O)CSc1n[nH]c(=S)s1	u	-9	u	u	-2	21%
CCCn1c(-c2cccs2)nc2ccccc21	-15%	18	1%	-8%	20	1%
COc1cc(OC)c(NC(=O)c2c(C)nn(-c3ccc(C)cc3)c2-n2cccc2)cc1Cl	-8%	x	4%	x	x	x
COc1ccc(S(=O)(=O)NCC(c2cccs2)S(=O)(=O)c2ccccc2)cc1OC (configuration not stated)	1µM*	x	-6%	x	x	x
Cc1ccc(NC(=O)CSc2nnc(-c3ccco3)o2)cc1	79µM*	-6	-15%	-13%	-2	1%
COc1ccc2[nH]c(-c3ccccc3)cc2c1	-2%	88*	-1%	-11%	74*	-10%
COc1ccc(-c2cn3cccnc3n2)cc1NC(=O)Nc1ccc(Cl)cc1	4%	x	1%	x	x	x
S=C(NCCc1ccccc1)NCC(c1ccco1)N1CCCCC1 (configuration not stated)	-12%	9	-1%	1%	15*	0%
CN(C)c1ccc(/C=N/Nc2cccc(C(=O)O)c2)cc1	-34%	198*	-13%	-22%	68*	0%
C=C1/C(=C\C=C2/CCC[C@@]3(C)[C@@H]([C@H](C)OCCC(C)(C)O)CC[C@@H]23)C[C@@H](O)C[C@@H]1O	x	x	3%	x	x	x
COc1cc(NC(=O)c2cc3c(Cl)nc4ccccc4c3s2)cc(OC)c1OC	-10%	-12	-2%	-7%	6	0%
CCc1ccc(NC(=O)COc2ccc(/C=C(/C#N)c3nc4ccccc4[nH]3)cc2OC)cc1	-12%	+	-11%	1%	22*	1%
O=C1NN(c2ccc(Cl)c(Cl)c2)C(=O)/C1=C/c1cccc(OC(=O)c2cccs2)c1	41%	39	x	23%	-1	-1%
COc1cc(CCCN2CCNC[C@H]2Cc2cccc3ccccc23)cc(OC)c1OC	x	x	1%	x	x	x
Cc1cc(C(=O)CCC(=O)N(C)CC(=O)Nc2ccc(OC(F)(F)F)cc2)c(C)s1	-10%	x	-1%	x	x	x
COC(=O)COC(=O)c1ccc(Oc2nc(OC)nc(N(C)C)n2)cc1	2.2µM*	43	x	0%	-1	0%
CC(=O)c1ccc(OCC(=O)OCC(=O)NCc2ccco2)cc1	-24%	x	3%	x	x	x
SMILES	Sm TGR inh	Shiga toxin inh	Tb PYK inh	FBPA Giardia inh	CHX counter	LmPK inh
O=C(Oc1ccc(C(=S)N2CCOCC2)cc1)c1ccccc1	0%	-2	-2%	-4%	15	-2%
Cc1cccc(-n2ccnc2SCC(=O)Nc2nccs2)c1	1%	58	-2%	6%	29*	2%
CC(C)Cn1c(-c2ccco2)csc1=Nc1cccnc1	56µM*	27	-7%	-10%	-3	5%
CCc1ccc(-n2nc(CO)c(C(=O)NC)n2)cc1	0%	x	0%	x	x	x
CCOc1ccccc1NC(=O)/C(C#N)=C/c1c(C)nn(-c2ccc(F)cc2)c1Cl	5%	85*	2%	3%	47*	-4%
Cc1ccc2nc(-c3ccc(C)o3)c(Nc3ccc4c(c3)OCCO4)n2c1	u	x	-8%	x	x	x
Cn1c(=O)c2ccccc2n2c(CCl)nnc12	32µM*	-6	-14%	1%	-5	0%
O=C(NCc1ccccc1)c1noc2c1CCCCC2	19%	84*	2%	7%	46*	0%
c1ccc(-c2csc(-c3cccnc3)n2)cc1	1%	89*	2%	1%	28*	3%
Cc1ccc(S(=O)(=O)NCc2ccc3[nH]c(C)cc3c2)cc1	11µM*	-14	-1%	-19%	-5	0%[11.5 µM]
O=C(Oc1ccccc1)N1CCC2(CCCN(c3ccc(-c4ccccc4)cc3)C2)CC1	x	x	-6%	-5%	x	x
O=C(CC12CCC(CC1)C2)NCc1ccc2c(c1)OCO2	0%	44*	-1%	4%	26*	-6%
O=C(CSc1ccccc1)N1CCN(S(=O)(=O)c2cccs2)CC1	-22%	18	0%	x	5.9*	3%
Cc1ccc(C(=O)N/C(=C\c2ccc(-c3ccccc3[N+](=O)[O-])o2)C(=O)NCCCN(C)C)cc1	8.9µM*	15	-4%	u	10	-8%
CN(C)CC1C2CCC(C2)C1O (configuration not stated)	x	x	2%	x	x	x
COc1ccc(NC(=O)Nc2cccc([N+](=O)[O-])c2)cc1Cl	-2%	27	-14%	-11%	30*	-1%
O=C(Nc1ccccc1F)c1ccc(CSc2ccccc2)o1	-12%	63*	-6%	-14%	54*	0%
Cc1nc(NCc2ccco2)c2c(C)c(C)sc2n1	-11%	-27	35%	u	-4	-1%
O=C(Nc1ccc(N2CCCC2)cc1)C(c1ccccc1)c1ccccc1	u	-9	-7%	-17%	-7	-2%
NCCCCCCNc1nc2c(N)ncnc2n1[C@@H]1O[C@@H]2COP(=O)(O)O[C@H]2[C@H]1O	x	-7	x	-1%	10	x
COCC(=O)N1CCC(Oc2ccc(C(=O)N(C)C3CCCCC3)cc2)CC1	-26%	-3	5%	7%	-4	-5%
CCN1CCN(C(=O)Nc2cc(Cl)ccc2OC)CC1	x	-8	-12%	-2%	-5	-1%
